Results published in PubChem BioAssay AID1159580 (chemical genetic matrix, 2015).
Values joined by “and” are separate entries in the source; they are usually repeats but may differ in a detail not shown here. Identical values can stand only once. The campaign covered roughly 5,500 compounds. About 2,000 (36%) were called active. Another 18% or so got no clear call; they are omitted. Cut-off read from the data, not from the text of the source: active = normalized growth mostly below about 0.91 (no sharp cut-off); inconclusive = no clear call, values can overlap the other calls; inactive = mostly above about 0.92. The list shows a part of the results.

Assay: chemical genetic growth profiling, strain panel (AID 1159580);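 note: tested at 20 µM; growth read once vehicle control cultures reached saturation at 30 °C; 1 = growth at the plate median or of vehicle wells; lower values mean less growth of the strain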
Details: S. cerevisiae deletion strains, growth OD

Measured: normalized growth

NC(=NCCCCCCN=C(N)N=C(N)Nc1ccc(Cl)cc1)N=C(N)Nc1ccc(Cl)cc1
active: locus YAL013W, strain DEP1, active compounds read low 0.056 | locus YAL021C, strain ccr4, active compounds read low 0.0662 | locus YAL026C, strain drs2, active compounds read low 0.0626 | locus YAL030W, strain snc1, active compounds read low 0.0546 | locus YBL061C, strain skt5, active compounds read low 0.058 | locus YBR009C, strain hhf1, active compounds read low 0.0582 | locus YBR021W, strain FUR4, active compounds read low 0.0878 | locus YBR023C, strain chs3, active compounds read low 0.0607 | locus YBR171W, strain sec66, active compounds read low 0.0764 | locus YBR229C, strain ROT2, active compounds read low 0.0485 | locus YBR231C, strain swc5, active compounds read low 0.0617 | locus YBR279W, strain paf1, active compounds read low 0.057 | locus YCL011C, strain gbp2, active compounds read low 0.0584 | locus YCL016C, strain dcc1, active compounds read low 0.0623 | locus YCL029C, strain bik1, active compounds read low 0.0646 | locus YCL061C, strain MRC1, active compounds read low 0.064 | locus YCL069W, strain vba3, active compounds read low 0.0598 | locus YCR088W, strain abp1, active compounds read low 0.0598 | locus YDL005C, strain med2, active compounds read low 0.0712 | locus YDL035C, strain GPR1, active compounds read low 0.0531 | locus YDL040C, strain nat1, active compounds read low 0.0593 | locus YDL074C, strain BRE1, active compounds read low 0.0847 | locus YDL101C, strain DUN1, active compounds read low 0.0564 | locus YDL134C, strain PPH21, active compounds read low 0.049 | locus YDL185W, strain tfp1, active compounds read low 0.0606 | locus YDL192W, strain arf1, active compounds read low 0.0624 | locus YDR001C, strain nth1, active compounds read low 0.0588 | locus YDR069C, strain doa4, active compounds read low 0.0603 | locus YDR101C, strain arx1, active compounds read low 0.0584 | locus YDR137W, strain rgp1, active compounds read low 0.0872 | locus YDR150W, strain NUM1, active compounds read low 0.0563 | locus YDR159W, strain sac3, active compounds read low 0.0896 | locus YDR162C, strain NBP2, active compounds read low 0.0503 | locus YDR195W, strain ref2 0.121 | locus YDR297W, strain sur2, active compounds read low 0.0547 | locus YDR318W, strain mcm21, active compounds read low 0.0658 | locus YDR334W, strain swr1, active compounds read low 0.0626 | locus YDR335W, strain msn5, active compounds read low 0.0581 | locus YDR388W, active compounds read low 0.0574 | locus YDR392W, strain spt3, active compounds read low 0.0798 | locus YDR502C, strain sam2, active compounds read low 0.0629 | locus YEL003W, strain gim4, active compounds read low 0.0531 | locus YEL037C, strain rad23, active compounds read low 0.0554 | locus YEL061C, strain CIN8 (second series), active compounds read low 0.0594 | locus YEL061C, strain CIN8, active compounds read low 0.0488 | locus YER015W, strain faa2, active compounds read low 0.0825 | locus YER016W, strain bim1, active compounds read low 0.058 | locus YER110C, active compounds read low 0.0744 | locus YER111C, strain swi4, active compounds read low 0.0705 | locus YER155C, strain BEM2 (second series), active compounds read low 0.087 | locus YER155C, strain BEM2, active compounds read low 0.0622 | locus YER167W, strain BCK2, active compounds read low 0.0527 | locus YFR010W, strain ubp6, active compounds read low 0.0674 | locus YGL078C, strain dbp3, active compounds read low 0.65 | locus YGL086W, strain mad1, active compounds read low 0.0564 | locus YGL167C, strain pmr1, active compounds read low 0.0727 | locus YGL173C, strain kem1, active compounds read low 0.0668 | locus YGL227W, strain vid30, active compounds read low 0.0612 | locus YGL240W, strain doc1, active compounds read low 0.0747 | locus YGL248W, strain PDE1, active compounds read low 0.0464 | locus YGL253W, strain hxk2, active compounds read low 0.0538 | locus YGR078C, strain PAC10, active compounds read low 0.0508 | locus YGR135W, strain pre9, active compounds read low 0.0694 | locus YGR229C, strain SMI1, active compounds read low 0.0582 | locus YGR252W, strain gcn5, active compounds read low 0.146 | locus YHR013C, strain ard1, active compounds read low 0.103 | locus YHR027C, strain rpn1, active compounds read low 0.058 | locus YHR030C, strain SLT2, active compounds read low 0.051 and 0.102 | locus YHR079C, strain IRE1 (second series), active compounds read low 0.0602 | locus YHR079C, strain IRE1, active compounds read low 0.112 | locus YHR094C, strain hxt1, active compounds read low 0.0587 | locus YHR129C, strain ARP1, active compounds read low 0.0541 | locus YHR142W, strain chs7, active compounds read low 0.0756 | locus YHR200W, strain rpn10, active compounds read low 0.0614 | locus YIL066C, strain RNR3, active compounds read low 0.0507 | locus YIL073C, strain SPO22, active compounds read low 0.128 | locus YIL125W, strain kgd1, active compounds read low 0.898 | locus YIR030C, strain dcg1, active compounds read low 0.0593 | locus YJL092W, strain hpr5, active compounds read low 0.0573 | locus YJL095W, strain BCK1 (second series), active compounds read low 0.0565 | locus YJL095W, strain BCK1, active compounds read low 0.0587 and 0.0988 | locus YJL115W, strain asf1, active compounds read low 0.0702 | locus YJL129C, strain trk1, active compounds read low 0.0784 | locus YJL134W, strain LCB3, active compounds read low 0.0499 | locus YJL154C, strain vps35, active compounds read low 0.0596 | locus YJL164C, strain tpk1, active compounds read low 0.0644 | locus YJL166W, strain qcr8, active compounds read low 0.0585 | locus YJL168C, strain set2, active compounds read low 0.059 | locus YJL187C, strain SWE1 (second series), active compounds read low 0.0495 | locus YJR043C, strain POL32, active compounds read low 0.0601 | locus YJR066W, strain TOR1, active compounds read low 0.00766
